Data published in PubChem BioAssay AID493056 (National Center for Advancing Translational Sciences (NCATS), 2011).
Hit rate of the full screen: of about 360,000 compounds, about 2,400 (0.67%) were called active. This is one part of a sample in which actives are shown more often than they occur. Cut-off read from the data, not from the text of the source: active = enhancement above about 30%; inactive = the rest.

molecular target: Thyrotropin-releasing hormone receptor (Homo sapiens) (UniProt P34981); assay: qHTS for Small Molecule Agonists and Allosteric Enhancers of Human TRH Receptor: Primary Screen for Enhancers; conditions: TRHR cells, fluo-8 calcium fluorescence, EC20 TRH enhancement; at 2 µM; stronger effect = higher value; note: 0% is about no effect
Sequence (P34981 whole entry, looked up): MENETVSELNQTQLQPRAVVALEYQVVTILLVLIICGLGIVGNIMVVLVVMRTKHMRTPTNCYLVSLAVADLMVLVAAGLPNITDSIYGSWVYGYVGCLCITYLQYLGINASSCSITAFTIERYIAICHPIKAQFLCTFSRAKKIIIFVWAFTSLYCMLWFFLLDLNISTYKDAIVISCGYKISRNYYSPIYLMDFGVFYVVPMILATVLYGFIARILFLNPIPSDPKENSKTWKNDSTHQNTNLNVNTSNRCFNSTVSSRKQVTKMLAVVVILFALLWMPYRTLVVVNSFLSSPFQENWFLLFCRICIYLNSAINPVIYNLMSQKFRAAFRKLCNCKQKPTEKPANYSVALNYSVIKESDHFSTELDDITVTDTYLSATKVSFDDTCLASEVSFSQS
Method in brief: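 TRHR-expressing cells loaded with fluo-8 calcium dye were read kinetically (ex 480/em 530) during compound addition, then stimulated with an EC20 of TRH (10 nM final). Enhancement of the Gq-mediated intracellular calcium response was scored.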

SMILES	enhancement
COc1cc(OC)cc(C(=O)Nc2ccc3nc(Nc4cccc(C(F)(F)F)c4)cc(C)c3c2)c1	-5.96% (inactive)
O=C(COC(=O)CSc1nnc(-c2ccc(Cl)cc2)o1)Nc1cc(Cl)cc(Cl)c1	-8.1% (inactive)
Cc1ccc(Cn2ncc3c4sc(C)cc4n(C)c3c2=O)c(C)c1	4.39% (inactive)
Cc1ccc(S(=O)(=O)N2CCN(C)CC2)cc1	33.6% (active)
COc1ccc(Nc2cc(=O)n(-c3ccccc3)c3c2c(=O)n(C)c(=O)n3C)cc1	-11.6% (inactive)
Cc1ccc(C)c(CN2C(=O)c3ccccc3S(=O)c3ccc(C(=O)N4CCOCC4)cc32)c1 (stereo not given)	30.5% (active)
C=CCOc1cccc(C2NC(=O)c3ccccc3O2)c1 (stereo not given)	-1.8% (inactive)
Cc1ccccc1N1CCN(S(=O)(=O)c2ccc3ccccc3c2)CC1	-5.29% (inactive)
NS(=O)(=O)c1cccc(NC(=O)CSc2nc3ccccc3n2-c2ccccc2)c1	41.7% (active)
C1=C(N2CCOCC2)/C(=C/c2nc3ccccc3[nH]2)CC1	3.98% (inactive)
O=C(CNC(=O)c1ccc(Cl)c(C(F)(F)F)c1)OC(C(=O)Nc1cc(C(F)(F)F)ccc1Cl)c1ccccc1 (stereo not given)	-3.64% (inactive)
Cc1ccc(-c2cc(C(F)(F)F)c(C#N)c(SCC(=O)Nc3ccccc3)n2)cc1	7.58% (inactive)
COC(=O)c1c(NC(=O)c2ccc(Cl)c(Cl)c2)sc2c1CCCC2	12.7% (inactive)
CCOc1ccc(NC(=O)COc2ccc(C(=O)N3CCC(C(N)=O)CC3)cc2OC)cc1	1.2% (inactive)
Cc1cc(Br)ccc1NC(=S)NC1CCCC1	36% (active)
Cc1ccc(S(=O)(=O)c2nnn3c2nc(N2CCN(c4ccccc4F)CC2)c2cc(Cl)ccc23)cc1C	15.1% (inactive)
CC(CCCc1ccccc1)NC(=O)c1nn(-c2ccc(Cl)cc2)nc1CO (stereo not given)	-3.71% (inactive)
CCOC(=O)CSc1nccc(N(C)C)c1C#N	36.1% (active)
COc1ccc(Cl)cc1NC(=O)CCn1c(=O)c2cccn2c2ccccc21	1.46% (inactive)
CN1CCN(S(=O)(=O)c2ccc(N3CCN(S(=O)(=O)c4cccs4)CC3)nc2)CC1	39.6% (active)
O=C(CSc1nccn1Cc1ccc(F)cc1)NCc1ccccc1	1.55% (inactive)
Cc1ccc(Cl)c(OCC(=O)N2CCc3ccccc3C2)c1	61.4% (active)
CCCC(=O)C1=C(N(C)c2ccccc2)CC(C)(C)C(C(=O)OC)C1=O (stereo not given)	36.8% (active)
CC1COc2ccccc2N1C(=O)c1cccnc1Cl (stereo not given)	30.7% (active)
CN(C(=O)CSc1nnc(NC(=O)Nc2ccccc2)s1)c1ccccc1	-6.25% (inactive)
N#Cc1ccc(Oc2cc(C(F)(F)F)nc(-c3ccccn3)n2)cc1	55.8% (active)
Cc1ccc(S(=O)(=O)N2CCN(CC(=O)N/N=C/c3ccc(Br)s3)CC2)cc1	47.7% (active)

SMILES	enhancement
CCc1nc2ccccc2c(C(=O)OC2CCCCC2=O)c1C (stereo not given)	-2.51% (inactive)
O=C(CC1CCCCC1)NCc1ccco1	14.2% (inactive)
CSCCC(C(=O)NC1=NCCS1)N1C(=O)c2ccccc2C1=O (stereo not given)	33.2% (active)
O=C(CSc1ncc(CO)n1Cc1ccc(F)cc1)NCc1ccco1	-2.31% (inactive)
CCC(C)NC(=O)Cn1c(=O)n(-c2ccc(Cl)cc2)c(=O)c2c3c(sc21)CCCC3 (stereo not given)	2.95% (inactive)
Cc1nnc(SCC(=O)NCc2ccccc2Cl)c2nn(-c3ccccc3)c(C)c12	4.74% (inactive)
COc1ccc(-n2nc(C(=O)NCCc3ccc(Cl)cc3)c3c4ccccc4n(C)c3c2=O)cc1Cl	-3.1% (inactive)
Cc1cccc(NC(=O)c2nnn(CC(=O)Nc3ccc(C(C)C)cc3)c2N)c1C	16.4% (inactive)
O=C(NCCc1ccccc1)C1CC1	-3.66% (inactive)
Cc1ccc(NC(=O)CCCn2c(=O)c3cccn3c3ccccc32)cc1Cl	1.3% (inactive)
COc1cccc(N2CC(NC(=O)/C=C\c3ccccc3)CC2=O)c1 (stereo not given)	5.73% (inactive)
CCOc1ccc(C(C)=O)cc1COC(=O)c1cnc(Cl)c(Cl)c1	22.5% (inactive)
Cc1ccn2c(Nc3ccc4c(c3)OCCO4)c(-c3ccc(C)s3)nc2c1	-3.6% (inactive)
Cc1nn(Cc2ccc(F)cc2)c(C)c1NC(=O)c1cc(CC(C)C)on1	-1.79% (inactive)
Cc1nn(C)cc1N1C(=O)c2cccc3c(N)ccc(c23)C1=O	30% (active)
CCOc1cccc2cc(-c3cn4c(n3)sc3cc(C)ccc34)c(=O)oc12	-0.977% (inactive)
O=C(CN1C(=O)c2cccc3cccc1c23)Nc1ccccc1	43.7% (active)
C#CC(C)(CC)NC(=O)Cn1nnc(-c2ccc(OCc3c(F)cccc3Cl)cc2)n1 (stereo not given)	1.56% (inactive)
O=C(CNC(=O)c1ccc(Cl)cc1Cl)NCC(=O)Nc1ccccc1N1CCOCC1	31.1% (active)
O=C(CN1CCOCC1)Nc1ccccc1	2.28% (inactive)
Cc1nc(CN(C)C(=O)CC2C(=O)NCCN2Cc2ccc(F)cc2)cs1 (stereo not given)	20.6% (inactive)
COc1ccc(/C(O)=C2/C(=O)C(=O)N(CCCN(C)C)C2c2ccccc2)cc1OC (stereo not given)	7.56% (inactive)
COc1ccc(OC)c(NC(=O)CN(Cc2ccc(Cl)cc2)S(C)(=O)=O)c1	-0.638% (inactive)
CCc1ccc(S(=O)(=O)Nc2ccc(C)c(NS(C)(=O)=O)c2)cc1	2.33% (inactive)
COc1ccc(C2COC(=O)C2=N)c(NC(=O)c2ccccc2)c1 (stereo not given)	-7.29% (inactive)
COc1ccc(S(=O)(=O)c2cn(C)c3cc(N4CCCCC4)c(F)cc3c2=O)cc1	7.82% (inactive)
O=C(CSc1nnc(CNC(=O)c2ccccc2)n1-c1ccc(F)cc1)Nc1ccccc1F	1.22% (inactive)

SMILES	enhancement
CCC(Sc1nc2n[nH]c(C)c2c(=N)n1-c1ccccc1Cl)C(=O)N(CC)CC (stereo not given)	-2.62% (inactive)
O=C(Cn1c(=O)nc(-c2ccccc2)c2cc(Cl)ccc21)NCc1ccc(Cl)cc1	10.8% (inactive)
CCn1nnnc1SCC(=O)c1ccc(C)cc1C	7.37% (inactive)
CCc1nnc(NC(=O)CCC(=O)N2CCN(c3cc(C)ccc3C)CC2)s1	10.6% (inactive)
Cc1ccc(S(=O)(=O)N2CCN(C(=O)c3cccs3)CC2)cc1	0.403% (inactive)
C/C(=N\NC(=O)Cc1ccccc1[N+](=O)[O-])c1cccnc1	2.77% (inactive)
O=C(Nc1n[nH]c(C(F)(F)F)n1)c1cccs1	-3.09% (inactive)
CCn1c(SCC(=O)Nc2nccs2)nnc1-c1ccco1	38% (active)
Cc1c(C(=O)NCc2ccccc2Br)oc2ccc3c(c12)C(=O)CC(C)(C)O3	-2.29% (inactive)
Cc1ccc(S(=O)(=O)N2CCC(N3CCCCCC3)CC2)cc1	26.1% (inactive)
COc1ccc(OCc2n[nH]c(=S)n2N)cc1	41.1% (active)
Cc1cccc(-c2nnc(SCC(=O)N3CCCc4ccccc43)o2)c1	-6.5% (inactive)
CC12CCC(C(=O)N3CCN(c4ncccn4)CC3)(c3nc4ccccc4nc31)C2(C)C (stereo not given)	-2.73% (inactive)
CC(C)C(=O)N1CCN(c2nc(-c3ccccc3)c3c(c2C#N)CC(C)(C)OC3)CC1	-1.59% (inactive)
C/C(=C\c1ccco1)CN1CCC(N2CCC(C(=O)N3CCOCC3)CC2)CC1	46.7% (active)
Cc1ccccc1CSc1nc2c([nH]c3ccccc32)c(=O)n1C	-2.07% (inactive)
Cc1ccc(C(=O)Cn2cccn2)cc1	-2.28% (inactive)
NC(N)=Nc1nc(-c2ccccc2)c2cc(Cl)ccc2n1	48.4% (active)
Cc1ccc(-c2nc(SCc3ccc(Br)cc3)n3[nH]c(=O)cc3n2)cc1	-0.363% (inactive)
CCOC(=O)C1CCC(CN(Cc2ccc(OC)cc2)S(=O)(=O)c2ccc(F)c(C(=O)Nc3cc(C)ccc3C)c2)CC1 (stereo not given)	-3.18% (inactive)
COc1ccc(NC(=O)Cn2c(=O)n(CCC(C)C)c(=O)c3cccnc32)cc1Cl	5.35% (inactive)
O=C(NCc1ccccc1Cl)c1cccn1-c1nnc(N2CCCCC2)s1	-0.339% (inactive)
CCn1c(SCC(=O)Nc2nccs2)nnc1-c1ccncc1	1.36% (inactive)
Cn1c(=O)c2c(ncn2CC(=O)Nc2cccc(C(F)(F)F)c2)n(C)c1=O	-2.46% (inactive)
CC(NC(=O)c1ccc(N2CCNCC2)c([N+](=O)[O-])c1)C12CC3CC(CC(C3)C1)C2 (stereo not given)	31.1% (active)
O=C(CN1CCN(c2ccccn2)CC1)NCc1cccs1	17.1% (inactive)
COc1cc(Cl)c(NC(=O)C(NS(=O)(=O)c2cccs2)C(C)C)c(OC)c1 (stereo not given)	8.88% (inactive)

SMILES	enhancement
CCCn1c2ccccc2c2cnn(CC(=O)NCC3CCN(Cc4ccc(C)cc4)CC3)c(=O)c21	1.43% (inactive)
COc1ccccc1C(=O)Nc1c(C(=O)Nc2ccc(C)cc2)oc2ccccc12	1.48% (inactive)
Cc1ccc(S(=O)(=O)N(CC(=O)Nc2ccc(Cl)cc2Cl)c2ccccc2C)cc1	-0.851% (inactive)
O=C(C1CCN(C2CCN(Cc3cccc4c3OCO4)CC2)CC1)N1CCOCC1	2.59% (inactive)
COc1cc(C(=O)N(Cc2ccc(C(C)C)cc2)C2CCS(=O)(=O)C2)cc(OC)c1OC (stereo not given)	-5.35% (inactive)
O=C(Nc1ccccc1)c1ccccc1NC(=O)C(F)(F)F	-2.9% (inactive)
O=C(NCc1ccncc1)C1CCCN(S(=O)(=O)c2ccc(Br)cc2)C1 (stereo not given)	30.7% (active)
Cc1ccc(O)c(NC(=O)c2cc(-c3ccc(F)cc3)no2)c1	-8.05% (inactive)
CN(CC(=O)Nc1ccccc1F)S(=O)(=O)c1ccc2c(c1)c(=O)n(C)c(=O)n2C	-1.52% (inactive)
CCCCN(C(=O)c1ccc2ccccc2c1)c1c(N)n(CCCC)c(=O)[nH]c1=O	-1.43% (inactive)
COc1cccc(C(=O)NC2CCN(C#N)CC2)c1	-0.807% (inactive)
CCCNC(=O)CCc1c(C)nc2c(c(C)nn2-c2ccc(C)cc2)c1C	7.28% (inactive)
Cc1nnc(SCC(=O)Nc2cccc(N)c2)n1-c1ccccc1	3.5% (inactive)
Cc1ccc(SCC(=O)Nc2ccc3oc(-c4ccccc4F)nc3c2)cc1	-1.22% (inactive)
CCn1c(=O)c(=O)n(CC)c2cc(N3CCCCC3)c(NC(=O)c3cccc(F)c3)cc21	4.18% (inactive)
CCCCCn1c(CCNC(=O)c2ccc(F)cc2)nc2ccccc21	-6.28% (inactive)
CCOC(=O)c1c(-c2ccc(OC)cc2)oc2ccc(OCc3ccc(C(=O)OC)cc3)cc12	-1.96% (inactive)
COc1ccc(-c2noc(CCC(=O)N(C)c3ccccc3C)n2)cc1	6.52% (inactive)
Cc1sc(NC(=O)C2=COCCO2)c(C#N)c1C	2.25% (inactive)
COC(=O)c1ccccc1NC(=O)c1ccc2c(=O)n3c(nc2c1)CCCCC3	1.88% (inactive)
CN(Cc1ccccc1)c1ccc(-c2nc(-c3ccccc3)no2)cc1[N+](=O)[O-]	5.53% (inactive)
Cc1cc(C)c2oc(C(=O)Nc3c(C(=O)Nc4ccccc4)oc4ccccc34)cc(=O)c2c1	-1.76% (inactive)
CSc1ccc(S(=O)(=O)N2CCC(C(=O)NCc3ccncc3)CC2)cc1	0.598% (inactive)
Cc1ccc(Oc2c(C(F)(F)F)oc3c(CN4CCCCC4)c(O)ccc3c2=O)cc1	0.578% (inactive)
